# Active and inactive are the calls of the source.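 The calls were made as follows, unless noted: active = fluorescence slope higher than the sample average by over 3 SD (cut at about -0.22 in these data, passing the limit was not always enough); inactive = the rest.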
# Columns and labels:
# [1] = inhibitors of TNFa-induced NFkB p65 translocation, primary screen, imaging, HUVEC, MLSMR starter and 10KST1 sets (AID 438;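 active = inhibition above 20% together with a positive visual image hit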;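 also: compound added about 3h40 before a 20 min TNFalpha stimulation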;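 as to inhibition: signal is the nuclear over cytoplasmic p65 intensity ratio per well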); conditions: HUVEC TNFa-induced p65 nuclear translocation; cell count: measured here: nuclei count (cytotoxicity indicator), at 2.08 µM; inhibition: at 2 µM, stronger effect = higher value, 0% TNFa-plus-vehicle, 100% no-TNFa wells
# [2] = reduction of polyQ htt aggregates in cells – imaging, exon1htt(103Q)mCFP cells, high-content imaging, primary screen (AID 483;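 active = visual image review flags a hit and inhibition of aggregation exceeds 20%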;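 also: compound exposure lasted 3 days before fixation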;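 as to nuclei count: percent of the per-plate median nuclei count of sample wells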); conditions: exon1htt(103Q)mCFP cell line, aggregate imaging, at 2 µM; inhibition of aggregation: stronger effect = higher value; nuclei count: measured here: cell count, toxicity
# [3] = endothelial E-selectin expression blockers – imaging, HUVEC, immunofluorescence, MLSMR starter and 10KST1 sets, primary screen (AID 487;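 active = visually confirmed hit in the image check and inhibition above 20%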;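 as to inhibition: signal is fraction of cell area covered by stained E-selectin grains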;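 as to nuclei count: 100% = median nuclei count of all wells on the same plate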); conditions: HUVEC TNFalpha-induced E-selectin immunofluorescence imaging, at 2 µM; inhibition: stronger effect = higher value; nuclei count: measured here: cell number, toxicity
# [4] = target: Voltage-gated potassium channel subunit beta-2 (Rattus norvegicus) (UniProt P62483); assay: inhibitors of rat Kvbeta2 reductase activity – biochemical, NADPH fluorescence, primary screen (AID 622); conditions: recombinant KvBeta, 4-cyanobenzaldehyde reduction, at 10 µM, stronger effect = higher value;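 also: slope of raw intensity against log time taken from 70 to 1610 s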
# [5] = target: Voltage-gated potassium channel subunit beta-2 (Rattus norvegicus) (UniProt P62483); assay: enhancers of rat Kvbeta2 NADPH turnover – biochemical, NADPH fluorescence, primary screen (AID 623;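 active = NADPH fluorescence slope more negative than the mean of all samples by about 3 SD, 99.7% confidence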;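 also: fluorescence intensity change per second fitted from 20 to 320 s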); conditions: Recombinant KvBeta, NADPH fluorescence decrease slope, 10 min; at 10 µM; stronger effect = lower value
# [6] = target: Alpha-2C adrenergic receptor (Homo sapiens) (UniProt P18825); assay: compounds altering alpha2C-coupled GIRK flux – cell-based, HEK293 alpha2C/GIRK1/2, thallium flux, primary screen (AID 624;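 active = fluorescence slope after compound addition differing from the mean of all screened samples at 99.7% confidence, in either direction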;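 also: slope of fluorescence ratio to pre-addition baseline per second over 15 to 24 s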); conditions: thallium flux BTC fluorescence, at 10 µM, actives lie on both sides
# [7] = blockers of RIG-like receptor reporter activation – cell-based, Sendai virus stimulus, luciferase, 10K MLSCN set, TLR/RLR signaling modifier project, primary screen (AID 602276;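 active = inhibition at or above 50% at 10 µM; inactive = inhibition below 50%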;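 also: firefly luciferase from ISG56 promoter only with Renilla not read in this screen; 0% = Sendai virus plus DMSO and 100% = medium plus DMSO without virus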); conditions: HEK293 RL24 IRF3 luciferase reporter, at 10 µM, stronger effect = higher value
# [8] = TLR3 IRF3 reporter activation blockers – cell-based, poly I:C stimulus, luciferase, 10K MLSCN set, primary screen (AID 602277;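 active = inhibition of the reporter signal at or above 50%; inactive = inhibition below 50%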); conditions: HEK293-TLR3 RL24 IRF3 luciferase reporter, at 10 µM, stronger effect = higher value
# Alpha-2C adrenergic receptor (Homo sapiens), sequence (P18825 whole entry, looked up): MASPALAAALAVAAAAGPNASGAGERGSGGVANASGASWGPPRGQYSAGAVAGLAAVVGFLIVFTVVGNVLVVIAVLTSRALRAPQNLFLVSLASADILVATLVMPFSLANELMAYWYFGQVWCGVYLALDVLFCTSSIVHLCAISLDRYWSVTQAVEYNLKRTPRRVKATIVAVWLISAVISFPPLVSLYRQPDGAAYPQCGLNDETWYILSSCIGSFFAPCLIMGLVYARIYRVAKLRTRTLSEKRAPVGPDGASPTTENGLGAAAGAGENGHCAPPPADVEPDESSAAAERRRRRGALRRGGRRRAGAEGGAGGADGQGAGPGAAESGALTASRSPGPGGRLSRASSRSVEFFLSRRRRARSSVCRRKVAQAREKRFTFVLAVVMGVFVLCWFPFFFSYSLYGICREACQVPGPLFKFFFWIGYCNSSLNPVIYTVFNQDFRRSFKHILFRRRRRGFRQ
# Voltage-gated potassium channel subunit beta-2 (Rattus norvegicus), sequence (P62483 whole entry, looked up): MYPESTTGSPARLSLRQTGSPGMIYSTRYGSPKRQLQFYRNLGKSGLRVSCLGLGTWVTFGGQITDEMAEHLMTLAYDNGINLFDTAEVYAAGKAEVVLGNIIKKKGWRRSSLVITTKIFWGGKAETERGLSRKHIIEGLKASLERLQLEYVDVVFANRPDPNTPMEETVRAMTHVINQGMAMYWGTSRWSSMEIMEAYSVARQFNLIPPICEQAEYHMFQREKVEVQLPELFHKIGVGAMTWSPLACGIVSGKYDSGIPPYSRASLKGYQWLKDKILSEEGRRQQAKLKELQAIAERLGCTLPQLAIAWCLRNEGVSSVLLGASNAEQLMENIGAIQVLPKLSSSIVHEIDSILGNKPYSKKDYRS
Compound,cell count [1],inhibition [1],inhibition of aggregation [2],nuclei count [2],inhibition [3],nuclei count [3],fluorescence slope [4],NADPH fluorescence slope [5],slope [6],inhibition [7],inhibition [8]
CCn1cc(C(C)NC(=O)COc2ccc(Cl)cc2C)c(C)n1 (stereo not drawn),713,-14.6% (inactive),0.6% (inactive),130%,-64.7% (inactive),105%,-0.404 (inactive),-2.9e-05 (inactive),0.00313 (inactive),1.5% (inactive),14.6% (inactive)
O=C(c1ccc2c(c1)[nH]c(=S)n1c3ccccc3nc21)N1CCN(c2ncccn2)CC1,515,4.8% (inactive),-5.1% (inactive),105%,-28.7% (inactive),114%,-0.347 (inactive),-1.3e-05 (inactive),0.00281 (inactive),13.2% (inactive),19.4% (inactive)
Cn1c2c(c(=O)n(C)c1=O)C(c1cccc(Br)c1)C1C(=O)c3ccccc3C1=N2 (stereo not drawn),720,-5.8% (inactive),2.7% (inactive),110%,3.3% (inactive),109%,-0.585 (inactive),-6.2e-05 (inactive),0.00438 (inactive),8.12% (inactive),12.5% (inactive)
Cc1ccc(-n2ncc3c(=O)n(CC(=O)NCc4ccco4)cnc32)cc1,473,-7% (inactive),9.4% (inactive),110%,-72.1% (inactive),108%,-0.485 (inactive),-0.000156 (inactive),0.00543 (inactive),21.7% (inactive),20.3% (inactive)
Cc1cc(-n2c(C)cc(C(=O)CSc3nnnn3-c3ccc(Cl)cc3)c2C)no1,415,4.2% (inactive),2.2% (inactive),94%,-55.8% (inactive),109%,-0.403 (inactive),-3.2e-05 (inactive),0.00589 (inactive),9.68% (inactive),13.2% (inactive)
O=C1CCCC2=C1C(c1ccc(Br)cc1)c1c([nH]c(=S)[nH]c1=O)N2 (stereo not drawn),407,-3.6% (inactive),17.6% (inactive),103%,-41.1% (inactive),109%,-0.378 (inactive),-5.8e-05 (inactive),0.00391 (inactive),6.81% (inactive),17.9% (inactive)
Cc1onc(-c2ccccc2Cl)c1C(=O)NCCn1c(C)cc2ccccc21,677,9% (inactive),7.9% (inactive),79.4%,-37.1% (inactive),124%,-0.419 (inactive),-1.5e-05 (inactive),0.00456 (inactive),15.6% (inactive),36.3% (inactive)
O=C1CN(C(=O)COC(=O)c2ccccc2NC(=O)c2ccco2)c2ccccc2N1,271,-3.3% (inactive),7.3% (inactive),108%,-31% (inactive),123%,-0.507 (inactive),-8.2e-05 (inactive),0.00572 (inactive),8.42% (inactive),-17.5% (inactive)
O=C(O)c1cc2c(s1)CCCC2,473,6.3% (inactive),8.1% (inactive),100%,15.7% (inactive),111%,-0.383 (inactive),-2.9e-06 (inactive),0.00578 (inactive),4.53% (inactive),8.58% (inactive)
O=C1CC(c2cccs2)CC2=C1C(c1ccccc1)n1ncnc1N2 (stereo not drawn),577,3.1% (inactive),4.6% (inactive),90.7%,-72.5% (inactive),98.9%,-0.597 (inactive),4.2e-06 (inactive),0.00446 (inactive),13.5% (inactive),25.2% (inactive)
CCOC(=O)C1CCN(c2c(Nc3ccc4c(c3)OCCO4)c(=O)c2=O)CC1,789,4.6% (inactive),0.6% (inactive),106%,-129% (inactive),125%,-0.622 (inactive),2.4e-05 (inactive),0.0056 (inactive),44% (inactive),27.5% (inactive)
COc1ccc(C2C3=C(CCCC3=O)Nc3nc(SCc4ccccc4)nn32)cc1OC (stereo not drawn),665,-12.9% (inactive),9.2% (inactive),91.2%,32.2% (inactive),105%,-0.335 (inactive),-6.9e-05 (inactive),0.00626 (inactive),6.77% (inactive),14.4% (inactive)
COc1ccc(OCC(=O)Nc2cccc3ncccc23)cc1,629,-16.2% (inactive),31.6% (inactive),84.8%,23.2% (inactive),95.6%,-0.622 (inactive),-5.4e-05 (inactive),0.00436 (inactive),1.02% (inactive),-8.12% (inactive)
Cn1c(=O)c2c(nc(CN3CCCCC3)n2CCCc2ccccc2)n(C)c1=O,431,10.1% (inactive),-30.7% (inactive),102%,38.4% (inactive),102%,-0.46 (inactive),-9.8e-06 (inactive),0.00664 (inactive),15.4% (inactive),44.7% (inactive)
CCCCN(C(=O)c1ccc(Cl)cc1)C1CC2CCC(C1)N2C (stereo not drawn),588,6.5% (inactive),5.4% (inactive),114%,-93.1% (inactive),116%,-0.561 (inactive),-6.5e-05 (inactive),0.0056 (inactive),-6.18% (inactive),35.3% (inactive)
COc1cccc(OC)c1OCCNCCO,632,-3.4% (inactive),7.9% (inactive),118%,8.1% (inactive),90.6%,-0.436 (inactive),3.2e-05 (inactive),0.00544 (inactive),13.1% (inactive),20.6% (inactive)
COc1ccc(NC(=O)CN(c2ccc(C)cc2)S(C)(=O)=O)c(OC)c1,498,10.1% (inactive),-0.7% (inactive),92.5%,-180% (inactive),139%,-0.392 (inactive),-6e-05 (inactive),0.0037 (inactive),4.75% (inactive),25.6% (inactive)
CCOC(=O)C1=C(C)NC(C)=C(C(=O)OCC)C1C(=O)OC1CCOC1=O (stereo not drawn),653,-4.7% (inactive),5.7% (inactive),112%,-121% (inactive),103%,-0.587 (inactive),-2.6e-05 (inactive),0.00602 (inactive),9.93% (inactive),20% (inactive)
CCN(CC)CCn1c(=N)n(CCO)c2ccccc21,592,0.2% (inactive),19.1% (inactive),95.6%,-30.1% (inactive),91.5%,-0.376 (inactive),1.5e-05 (inactive),0.00357 (inactive),7.52% (inactive),39.8% (inactive)
CCCn1c(-c2ccc(F)cc2)cnc1SCC(=O)O,431,9.9% (inactive),-4.3% (inactive),106%,-63.4% (inactive),106%,-0.622 (inactive),-3.6e-05 (inactive),0.00449 (inactive),16.2% (inactive),19.8% (inactive)
CCOc1ccccc1NC(=O)CCSc1nc2n[nH]c(C)c2c(=N)n1-c1ccccc1Cl,621,-10.2% (inactive),-22.3% (inactive),77.9%,30.1% (inactive),62.2%,-0.417 (inactive),-4.1e-05 (inactive),0.00336 (inactive),3.64% (inactive),5.23% (inactive)
COC(=O)C1(C(F)(F)F)N=C2Sc3ccccc3N2C(N2CCOCC2)=N1 (stereo not drawn),760,-8.1% (inactive),8.1% (inactive),76.2%,-62.6% (inactive),107%,-0.54 (inactive),-4.9e-05 (inactive),0.00667 (inactive),11.6% (inactive),26.4% (inactive)
Cc1cc(C)c(NC(=O)CSc2nnc(-c3ccncc3)n2Cc2ccco2)c(C)c1,412,-5% (inactive),-19.2% (inactive),111%,-107% (inactive),113%,-0.335 (inactive),-3.5e-05 (inactive),0.00447 (inactive),5.1% (inactive),10.2% (inactive)
CCOC(=O)N1CCN(C(=O)Cn2ncn3nc(-c4cccs4)cc3c2=O)CC1,313,-0.8% (inactive),14.8% (inactive),79.5%,9.5% (inactive),88.5%,-0.404 (inactive),2e-05 (inactive),0.00387 (inactive),-1.73% (inactive),-47.5% (inactive)
c1ccc(-n2ncc3c(NCc4cccs4)ncnc32)cc1,338,-5.7% (inactive),-6% (inactive),94.4%,-3.7% (inactive),118%,-0.415 (inactive),-4.2e-05 (inactive),0.00561 (inactive),-19.7% (inactive),-78.7% (inactive)
Cc1ccc(NC(=O)CSc2nnc(-c3ccccn3)n2C)cc1,644,14.4% (inactive),6.7% (inactive),92.4%,0.6% (inactive),111%,-0.418 (inactive),-2.7e-05 (inactive),0.00462 (inactive),0.794% (inactive),-5.25% (inactive)
CCN(CC)S(=O)(=O)c1ccc(Br)c(OC)c1,374,4.5% (inactive),-7.1% (inactive),100%,-15.1% (inactive),107%,-0.371 (inactive),-5.2e-05 (inactive),0.00493 (inactive),18.3% (inactive),34.5% (inactive)
COc1ccc(C(=O)NCc2nnc(SCC(=O)Nc3cc(C)cc(C)c3)o2)cc1OC,611,-14.4% (inactive),14% (inactive),76.5%,-100% (inactive),115%,-0.272 (inactive),-1e-05 (inactive),0.00582 (inactive),9% (inactive),9.85% (inactive)

# Source: PubChem BioAssay
